Compound activity deposited in PubChem BioAssay by National Center for Advancing Translational Sciences (NCATS).
SW480 rereplic = DNA re-replication induction in SW480 cells; actives 1.8% (n = 340,000); SW480 DNA re-replication, Hoechst DNA content imaging, 48 h; Potency, µM (top dose mostly 46.1 µM), for inactives: top-dose re-replication activation, most hits filed as activators; also: potency is read from the fitted curve at half-maximal effect; % of control where 0% means no effect; nearly all actives have a fitted effect of over 55% in size
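Per well, 250 cells were exposed to pinned compound for 48 hr. Nuclear DNA was visualised with Hoechst (40 min, 37 C) and total object intensity recorded by fluorescence scanning.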
Giardia killer = kills Giardia lamblia; Giardia lamblia trophozoite viability; activity change, % at 7.66 µM, hits read low; actives 0.15% (n = 340,000); in the data active = activity change below about -80%; inconclusive = between about -30% and that limit;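 also: parasites exposed to compound for two days anaerobically before the ATP read; % is scaled to controls: 0 for no effect and ±100 for the full control effect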
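ATP-content bioluminescence gauges trophozoite survival. Cells (100/well) receive compound and incubate anaerobically for 48 hrs at 37 deg C; detection reagent follows for 15-30 min at room temperature.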
RORgamma inh = ROR gamma (mouse) transcription inhibition | Drosophila S2 Gal4-RORgamma UAS-luciferase reporter, 20 h | actives 5.4% (n = 310,000) | Potency, µM (titrated, usually from 53.6 µM), inactives show top-dose activity change, negative = inhibition, most hits filed as inhibitors | P51450; also: potency is read from the fitted curve at half-maximal effect; % is scaled to controls: 0 for no effect and ±100 for the full control effect; nearly all actives have a fitted effect of over 60% in size
Target sequence (P51450 whole entry, looked up, the tested form may be a part): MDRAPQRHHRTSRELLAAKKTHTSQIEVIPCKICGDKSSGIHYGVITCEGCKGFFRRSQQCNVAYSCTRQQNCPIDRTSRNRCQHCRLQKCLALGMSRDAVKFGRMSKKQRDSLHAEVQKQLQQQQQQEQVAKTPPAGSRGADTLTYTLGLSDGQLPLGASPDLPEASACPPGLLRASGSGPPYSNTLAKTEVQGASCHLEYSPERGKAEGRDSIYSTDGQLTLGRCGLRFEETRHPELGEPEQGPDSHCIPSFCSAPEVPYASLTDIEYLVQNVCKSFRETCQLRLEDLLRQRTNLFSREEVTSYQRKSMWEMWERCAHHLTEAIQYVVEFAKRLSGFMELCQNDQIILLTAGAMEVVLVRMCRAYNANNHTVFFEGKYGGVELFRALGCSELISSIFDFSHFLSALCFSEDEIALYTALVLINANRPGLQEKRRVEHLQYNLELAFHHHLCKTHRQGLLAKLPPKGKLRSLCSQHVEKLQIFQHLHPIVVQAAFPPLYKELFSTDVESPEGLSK
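Compounds are pin-transferred onto Drosophila Schneider cells expressing a copper-inducible Gal4–ROR gamma transactivation domain fusion. After 1 hr, copper sulfate is added to 700 uM final; luciferase is read 20 hr later.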
MCF10A rereplic = induces DNA re-replication in MCF 10a normal breast cells; MCF 10A DNA re-replication, Hoechst nuclear intensity, 48 h; Potency, µM (titrated, usually from 46.1 µM), inactives show top-dose activity, positive = re-replication, hits mostly activators; actives 2.9% (n = 350,000); AID 624296; also: potency is read from the fitted curve at half-maximal effect; % of control where 0% means no effect; nearly all actives have a fitted effect of over 50% in size
Gal4-VP16 FLuc = Gal4-VP16 reporter inhibition counter-screen | Drosophila S2 Gal4-VP16 UAS-luciferase, luminescence, 20 h | Potency, µM (titrated, usually from 53.6 µM), inactives show at the highest dose activity, negative = inhibition, usual class: inhibitors | actives 3.5% (n = 310,000);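 also: Gal4-VP16 expression switched on by copper sulfate through the metallothionein promoter; potency is read from the fitted curve at half-maximal effect; % is scaled to controls: 0 for no effect and ±100 for the full control effect; nearly all actives have a fitted effect of over 50% in size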
BCR signal inh = inhibitors of chronic active B-cell receptor signaling; ABC-DLBCL IkBa-CBG/CBR reporter, luminescence ratio, 4 h; Potency, µM (highest dose often 46.1 µM), for the others: at the highest dose activity change, negative = inhibition, most hits filed as inhibitors; actives 0.05% (n = 340,000); active = well fitted inhibition curve with a large enough effect in the signal ratio, with a control signal flat, not every such curve was filed as active; inconclusive = small, poorly fitted or top-dose-only effect, or effect the other way, or a change in a side signal; the % refers to the signal ratio;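 also: potency is read from the fitted curve at half-maximal effect; plate controls were basal doxycycline-induced cells for no effect and cells given 10 µM MG132 for full effect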
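TMD8 ABC-DLBCL cells carrying doxycycline-inducible green luciferase fused to IkappaBalpha plus unfused red luciferase were exposed to compounds (up to 46 uM) for 4 hrs at 37C. Activity came from the overlap-corrected green/red luminescence ratio.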
The depositor's hits bear a star. Rows were chosen to be rich in hits. Some 8.3% of all compounds tested hit in one or more screens of this group. Unless noted, calls follow the shape of the dose curve; as a rule, active = well fitted curve in the direction sought with a large enough effect; inconclusive = small, poorly fitted or top-dose-only effect, or another doubt; inactive = no such curve, though single readings can be large; an effect the other way counts as inactive or inconclusive.

Cc1cc(NC(=O)CN(C)S(=O)(=O)c2ccc(-c3ccc(=O)[nH]n3)s2)ccc1Br was read as SW480 rereplic 0.8%, Giardia killer -10.7, RORgamma inh 12.6µM*, MCF10A rereplic 14.3%, Gal4-VP16 FLuc inconclusive and BCR signal inh -3.2%.
`CCOc1ccccc1N1CCN(C(=O)CNC(=O)c2ccc(OC)c(OC)c2)CC1` gave SW480 rereplic 4.9%, Giardia killer -1.5, RORgamma inh 17.2%, MCF10A rereplic -2.0%, Gal4-VP16 FLuc 1.6% and BCR signal inh -1.6%.
CCC(=O)c1ccc(OC(C)C(=O)NC2(C#N)CCCCC2)cc1 (centres undefined) was read as SW480 rereplic -6.1%, Giardia killer 15.0, RORgamma inh 13.8%, MCF10A rereplic 6.3%, Gal4-VP16 FLuc -20.1% and BCR signal inh 1.2%.
`CCOc1ccc2nc(NCCNC(=O)c3cc(OC)c(OC)c(OC)c3)c(C#N)cc2c1` gave SW480 rereplic 6.51µM*, Giardia killer 20.3, RORgamma inh 5.1%, MCF10A rereplic 23.1µM*, Gal4-VP16 FLuc -11.1% and BCR signal inh 1.6%.
NNC(=O)c1oc2nc(-c3ccco3)cc(-c3ccco3)c2c1N was read as SW480 rereplic -0.2%, Giardia killer -23.3, RORgamma inh -7.7%, MCF10A rereplic inconclusive, Gal4-VP16 FLuc -18.1% and BCR signal inh inconclusive.
For CCc1c(C(=O)NNC(=S)NCC2CCCO2)csc1C (centres undefined) the results were SW480 rereplic 0.0%, Giardia killer -9.4, RORgamma inh inconclusive, MCF10A rereplic 3.4%, Gal4-VP16 FLuc inconclusive and BCR signal inh 3.1%.
Screening COc1ccc(/C=C2/N=C(SCC(=O)Nc3cc(C)on3)N(c3ccccc3)C2=O)cc1 returned SW480 rereplic 1.9%, Giardia killer 1.4, RORgamma inh -17.6%, MCF10A rereplic 20.6µM*, Gal4-VP16 FLuc inconclusive and BCR signal inh inconclusive.
Nc1ncnc2[nH]c(=S)[nH]c12 was read as SW480 rereplic 10.0%, Giardia killer 2.5 and MCF10A rereplic 10.3%.
`COCCOC(=O)c1[nH]c2c(c1C)C(=O)CC(c1ccccc1)C2` (centres undefined) gave SW480 rereplic 7.31µM*, Giardia killer 3.7, RORgamma inh inconclusive, MCF10A rereplic 5.8µM*, Gal4-VP16 FLuc 1.0% and BCR signal inh inconclusive.
`O=S(=O)(Nc1cccc2cccnc12)c1ccc2ccccc2c1` gave Giardia killer -1.7, RORgamma inh 5.62µM* and Gal4-VP16 FLuc 0.631µM*.
Screening CCn1c(=O)c(C(=O)NCc2ccc(OC)cc2)c(O)c2ccccc21 returned SW480 rereplic 12.4%, Giardia killer 4.0, RORgamma inh -12.3%, MCF10A rereplic 2.7%, Gal4-VP16 FLuc inconclusive and BCR signal inh inconclusive.
For Cc1n[nH]c(C)c1CN(C)C(=O)C1CCC(=O)N(CC2CCCCC2)C1 (centres undefined) the results were SW480 rereplic -1.7%, Giardia killer 36.0, RORgamma inh 13.9%, MCF10A rereplic inconclusive, Gal4-VP16 FLuc 1.8% and BCR signal inh 0.2%.
`Cc1nnc(NC(=O)c2ccc(S(=O)(=O)N3CCCCCC3)cc2)o1` gave SW480 rereplic 2.1%, Giardia killer 1.8, RORgamma inh 0.708µM*, MCF10A rereplic 5.8%, Gal4-VP16 FLuc 1.26µM* and BCR signal inh -10.6%.
`COCC(C)NC(=S)NCCc1ccc(Cl)cc1Cl` (centres undefined) gave SW480 rereplic inconclusive, Giardia killer -4.7, RORgamma inh 1µM*, MCF10A rereplic inconclusive, Gal4-VP16 FLuc 3.55µM* and BCR signal inh 6.2%.
`COc1ccc(C(=O)NC(=S)Nc2ccc(NC(=O)c3ccco3)cc2)cc1[N+](=O)[O-]` gave SW480 rereplic -0.2%, Giardia killer 10.4, RORgamma inh inconclusive, MCF10A rereplic 1.5%, Gal4-VP16 FLuc inconclusive and BCR signal inh inconclusive.
